Assay in all cases: NCI-60 one-dose screen, 48 h (100 = growth as untreated, 0 = no growth, -100 = all killed)
Common to all, as to conditions: 10 µM unless noted

Assay [1] deals with HCT-15 colon.
Assay [2] deals with HT29 colon.
Assay [3] concerns SNB-75 CNS.
Assay [4] has as its system SNB-19 CNS.
Assay [5] deals with U251 CNS.
The subject of assay [6] is PC-3 prostate.
Assay [7] relates to SK-MEL-5 melanoma.
Assay [8] relates to UACC-62 melanoma.
The test system of assay [9] is LOX IMVI melanoma.
Assay [10] deals with SK-MEL-28 melanoma.
Assay [11] relates to SK-MEL-2 melanoma.
The subject of assay [12] is EKVX NSCLC.
Assay [13] has as its system SN12C renal.
The test system of assay [14] is UO-31 renal.
For assay [15], the system named is TK-10 renal.
Assay [16] has as its system ACHN renal.
Assay [17] has as its system A498 renal.
In assay [18] the test system is CCRF-CEM leukemia.
Assay [19] concerns MOLT-4 leukemia.
The subject of assay [20] is SR leukemia.

This is part of a sample that, as a whole, favours compounds with a hit. Of some 83,000 tested, about 20% had one in any assay.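 Values shown are percent growth following 48 h exposure of cells in 96-well plates to a single concentration of compound; below 10 was considered active.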 Unmarked numbers belong to inactive results. The source made the active and inactive calls.

As to `CCCCC1=c2c([nH]c3ccc(OC)cc23)=NC2C=CC=NC12` (stereo not given), the growth was 84.2% in [1]; 77.8% in assay [2]; 92.9% in [3]; 104% in assay [4]; 103% in [5]; 86.1% in [6]. Further, the growth is 84.3% in [7]; 94.5% in assay [8]; 91.4% in assay [9]; 112% in [10]; 110% in [11]; 84.3% in assay [12]. For the same molecule, the growth in [13] is 88.5%; in assay [14], 75%; in assay [15] it was 115%; in [16], 91.2%; in assay [17] it was 94.9%; in [18], 91.5%. Besides, the growth was 69.5% in assay [19] and 45% in assay [20].

As to `CC(=O)Nc1ccc2c(c1)Cc1cc(F)ccc1-2`, the growth in assay [1] was 105%; in assay [2] it was 92.2%; in assay [3], 87.4%; in [4] it was 103%; in assay [5], 95.5%; in assay [6] it was 95.5%. The growth in [7] was 102%; in [8] it was 90.7%; in assay [9] it was 95.8%; in assay [10], 117%; in [11] it was 94.8%; in assay [12], 104%. The growth in [13] is 107%; in [14] it was 56.8%; in [15] it was 104%; in assay [16], 104%; in assay [17] it was 73.2%; in assay [18], 99.1%. Also, the growth was 89.4% in [19] and 87.5% in assay [20].

On to `NC(=O)c1ccc(C2C3=C(CCCC3=O)OC3=C2C(=O)c2ccccc2C3=O)cc1` (stereo not given), for which the growth in assay [1] was 53.8%; in assay [2] it was 29.7%; in assay [3], -1.57% (active); in assay [4], 49.6%; in assay [5], 0.896% (active); in assay [6], 12.3%. Also, the growth is -93.9% (active) in assay [7]; -38.8% (active) in assay [8]; -19.3% (active) in assay [9]; 59.6% in assay [10]; 20.6% in assay [11]; 24.6% in assay [12]. Also, the growth is -3.43% (active) in [13]; 90.6% in [14]; 98.2% in assay [15]; 27.9% in assay [16]; 131% in [17]; 15% in assay [18]. The growth in [19] is -17.4% (active); in [20] it was 8.38% (active).

For the molecule `NC(=O)C(O)(c1ccccc1)c1ccccc1`, the growth in [1] was 101%; in [2], 92.3%; in assay [3], 89%; in assay [4] it was 99.4%; in [5], 101%; in assay [6] it was 87.3%. In addition, the growth in [7] is 106%; in [8], 95.9%; in [9] it was 100%; in assay [10] it was 112%; in [11] it was 105%; in assay [12], 100%. The growth in [13] was 99%; in assay [14] it was 93.8%; in [15] it was 97.3%; in assay [16] it was 108%; in assay [17] it was 84.9%; in [18] it was 87.9%. The growth in [19] was 98.6%; in assay [20], 83%.

For `S=c1ssnc1-c1cc2ccccc2o1`, the growth in assay [1] is 71.1%; in assay [2], 56.6%; in assay [3] it was 80.8%; in assay [4] it was 82%; in assay [5], 91.5%; in [6], 14.9%. Further, the growth in assay [7] was 68.7%; in [8], 86.6%; in assay [9], 60.5%; in [10], 93.2%; in [11], 91.2%; in assay [12], 76.6%. Moreover, the growth is 98.8% in assay [13]; 52.5% in [14]; 98.4% in assay [15]; 80.3% in [16]; 103% in assay [17]; 7.9% (active) in assay [18]. The growth was 51.1% in assay [19] and 41.6% in [20].

As for `CN1CCN(S(=O)(=O)O[C@@H]2C(=O)N(c3cc4c5ccccc5ccc4c4ccccc34)[C@H]2c2ccc(F)cn2)CC1`, the growth in assay [1] was 84.8%; in [2], 82%; in [3], 74.6%; in assay [4], 85%; in [5] it was 78.6%; in [6], 63.9%. For the same molecule, the growth is 88.7% in assay [7]; 86.5% in assay [8]; 84.5% in assay [9]; 113% in assay [10]; 92.8% in assay [11]; 85% in assay [12]. For the same molecule, the growth in assay [13] was 92.2%; in assay [14] it was 66.6%; in assay [15] it was 94.6%; in [16] it was 92.1%; in assay [17] it was 80.4%; in assay [18], 74.8%. Moreover, the growth is 66.6% in assay [19] and 52.5% in assay [20].

As for `CCOC(=O)C1=C(C)n2nc(CC#N)c(C#N)c2NC1c1ccc(CC)cc1` (stereo not given), the growth in [1] is 99.6%; in assay [2] it was 107%; in [3], 88.5%; in [4] it was 106%; in assay [5] it was 101%; in [6], 90.8%. The growth was 96.6% in assay [7]; 94.5% in assay [8]; 92.7% in [9]; 103% in [10]; 106% in [11]; 82.4% in assay [12]. Further, the growth is 100% in assay [13]; 65.4% in assay [14]; 109% in [15]; 98.7% in [16]; 104% in assay [17]; 101% in assay [18]. The growth in [19] and in assay [20] was 104% throughout.

The values above are taken from PubChem BioAssay (NCI).
